Sm TGR inh = qHTS Assay for the Inhibitors of Schistosoma Mansoni Peroxiredoxins; AID 485364, 2010; purified TGR, DTNB reduction, TNB absorbance 405 nm; Potency, µM (doses to about 114 µM), inactives show at the top dose activity change, negative = inhibition, usual class: inhibitors; 360,000 compounds, 3% hits; Schistosoma mansoni thioredoxin glutathione reductase (TGR), Q962Y6; also: potency is read from the fitted curve at half-maximal effect; % is scaled to controls: 0 for no effect and ±100 for the full control effect; nearly all actives have a fitted effect of over 60% in size
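First, TGR (20 nM dispensed) and NADPH were mixed with compound. Second, a 15 min room-temperature incubation followed. Third, further NADPH and then DTNB were added to start the reaction. Finally, TNB absorbance was monitored kinetically.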
Pf growth 96h = Primary qHTS for delayed death inhibitors of the malarial parasite plastid, 96 hour incubation. Potency, µM (top dose mostly 28.7 µM), for inactives: at the top dose activity change, negative = inhibition, actives largely listed as inhibitors. 320,000 compounds, 6.9% hits. P. falciparum luciferase reporter growth, 96 h; also: potency is read from the fitted curve at half-maximal effect; % is scaled to controls: 0 for no effect and ±100 for the full control effect
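Cell-based qHTS: luciferase-tagged P. falciparum in erythrocytes (2% hematocrit, 0.05% parasitemia final) incubated with compounds for 96 hours, 37 C, 5% CO2; luciferase detection reagent then added and luminescence measured.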
Pf growth 48h = Primary qHTS for delayed death inhibitors of the malarial parasite plastid, 48 hour incubation; AID 504832, 2011; P. falciparum luciferase growth in erythrocytes, 48 h; 310,000 compounds, 5.9% hits; Potency, µM (highest dose often 28.7 µM), inactives show top-dose activity change, negative = inhibition, most hits filed as inhibitors; also: potency is read from the fitted curve at half-maximal effect; % is scaled to controls: 0 for no effect and ±100 for the full control effect
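First compound was added to culture medium, then infected red cells at 0.1% parasitemia and 2% hematocrit (final). After incubation at 37 C under 5% CO2, luciferase detection reagent was dispensed and light output recorded.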
HCMV inh = qHTS Assay for inhibitors of the human cytomegalovirus (HCMV); HFF cells, HCMV-luciferase reporter, 72 h; stronger effect = lower value; activity change, negative = inhibition, % at 57.5 µM; 410,000 compounds, 4.5% hits; AID 1259415, 2018; in the data active = activity change below about -60%; inconclusive = no clear call, values can overlap the other calls; inactive = above about -39%; also: % is scaled to controls: 0 for no effect and ±100 for the full control effect
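Compounds were evaluated in HFFs infected with an HCMV luciferase reporter virus (MOI 1 PFU/cell). Luciferase in lysates collected 72 h post infection served as the replication measure.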
HCV inh = qHTS Assay for Inhibitors of Hepatitis C Virus (HCV) | Huh7.5.1 HCVcc-Cre infection, luciferase reporter, 44 h | Potency, µM (highest dose often 41.8 µM), for inactives: top-dose activity change, negative = inhibition, most hits filed as inhibitors | 340,000 compounds, 3.4% hits; also: potency is read from the fitted curve at half-maximal effect; % is scaled to controls: 0 for no effect and ±100 for the full control effect
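Infectious HCVcc-Cre (~0.5 moi) was added to cells just after compound, with cells seeded 4 h earlier at 1,000 per well. Luciferase activity after 44 h culture reported infection; substrate was incubated 15 min at room temperature before reading.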
SARS PLpro yeast = qHTS of Yeast-based Assay for SARS-CoV PLP; 330,000 compounds, 0.19% hits; Potency, µM (doses to about 32.9 µM), for the others: at the highest dose activity, positive = growth rescue, most hits filed as activators; S. cerevisiae expressing SARS-CoV PLpro, growth rescue; calls by dose curve; also: potency is read from the fitted curve at half-maximal effect; 0% is about no effect; nearly all actives have a fitted effect of over 55% in size
Active calls of the source: *; ? = inconclusive; . = no result shown; [ ] = dose if it differs, or a comment. The list is not random: actives were taken first. Their share in the collection is about 15%. Unless noted, calls follow the shape of the dose curve; as a rule, active = well fitted curve in the direction sought with a large enough effect; inconclusive = small, poorly fitted or top-dose-only effect, or another doubt; inactive = no such curve, though single readings can be large; an effect the other way counts as inactive or inconclusive.

SMILES	Sm TGR inh	Pf growth 96h	Pf growth 48h	HCMV inh	HCV inh	SARS PLpro yeast
O=C(c1ccccc1NS(=O)(=O)c1cccc([N+](=O)[O-])c1)N1CCCC1	-26%	?	24%	-79*	.	-5%
COC(=O)c1ccc(COc2ccccc2/C=N/Nc2cccc(C(=O)O)c2)cc1	?	36%	8%	112	5%	-1%
COc1cccc(CN(Cc2ccco2)S(=O)(=O)c2ccc(S(=O)(=O)NCc3ccccc3)cc2)c1OC	-3%	12%	13µM*	-13	11µM*	9%
CCOc1ccccc1-n1nnnc1SCC(=O)NC(=O)NCc1ccco1	45µM*	-29%	?	41	?	2%
COc1ccc2[nH]cc(CCNC(=O)/C=C/[C@H]3O[C@@H](n4cc(C)c(=O)[nH]c4=O)C[C@@H]3O)c2c1	.	.	.	3	.	.
COc1cc(NC(=O)COc2ccc(-n3ccnc3)cc2)cc(OC)c1	-7%	?	-28%	-87*	?	0%
O=C(Nc1nnc(-c2cccs2)s1)c1cccc(F)c1	5%	-9%	173%	17	5%	-1%
NC(=O)c1c(N)[nH]c(C(=O)c2ccccc2)c1-c1ccccc1Br	.	.	.	4	.	.
Cc1cc(N2CCOCC2)nc(SCc2c(Cl)cccc2Cl)n1	5%	265%	1%	?	11µM*	-71%
CCCN1C(=O)c2ccccc2NC1c1ccc(OC)c(CSc2ccccn2)c1 (configuration not stated)	1%	10µM*	?	-39	?	-14%
CCN(CC)C(=O)N[C@H]1C[C@@H]2c3cccc4[nH]cc(c34)C[C@H]2N(C)C1	-10%	0.93µM*	?	35	0%[8.37 µM]	-1%
Cc1cccc(OCc2nnc(SCC(=O)N3c4ccccc4CCc4ccccc43)o2)c1	3%	?	10µM*	?	-27%	0%
COc1ccc(-c2csc(NC(=O)C3CC(=O)N(c4ccc5c(c4)OCCO5)C3)n2)cc1 (configuration not stated)	-1%	12µM*	?	?	?	-29%
Cc1c(-n2cc(C(=O)c3cc(Br)ccc3O)cc(C#N)c2=O)c(=O)n(-c2ccccc2)n1C	?	?	.	-24	-21%	-3%
N#C/C=C(/N)c1ccc(Br)cc1	-3%	10µM*	13µM*	-11	19%	-26%
CCOc1ccc(NC(=O)CCN2C(=S)NC(C)(C)CC2C)cc1 (configuration not stated)	54%	78%	-17%	11	0%	10%
CCOc1ccccc1NC(=O)C(c1ccccc1)N1CCN(C(=O)c2ccco2)CC1 (configuration not stated)	?	?	9.3µM*	1	?	5%
Cn1c(=O)c(C(=O)COC(=O)c2cc(C(F)(F)F)nc3ccccc23)c(N)n(Cc2ccccc2)c1=O	-20%	?	12µM*	53	-10%[8.37 µM]	-3%
Cc1ccc(OCC(=O)c2cc(C)n(CC(F)(F)F)c2C)c([N+](=O)[O-])n1	-26%	37%[1.15 µM]	21%	-30	?	0%
O=C(NCc1nc2ccccc2[nH]1)C1=C[C@H](C2CCCCC2)C[C@H](OCc2ccc(CO)cc2)O1	0%	?	?	-70*	-28%	-2%
Cc1ccc(NC(=O)C2=C(c3ccccc3)S(=O)(=O)CCS2(=O)=O)cc1	0.32µM*	0%	0%	-99*	11µM*	6%
COc1ccc(-n2c(SCC(=O)Nc3ccc(C(N)=O)cc3)nc3c([nH]c4ccccc43)c2=O)cc1OC	16%	12µM*	?	53	11µM*	0%
Cn1c(=O)c(C(=O)COC(=O)c2cc(-c3ccco3)nc3ccccc23)c(N)n(CC2CC2)c1=O	3.5µM*	8.3µM*	?	.	-17%[8.37 µM]	1%
COc1cc2c(cc1OC)C(c1cc3cc(C)ccc3[nH]c1=O)N(C(=O)c1ccco1)CC2 (configuration not stated)	-8%	-5%	?	26	7%	3%
Cc1cc(C)c(S(=O)(=O)Nc2ccc(C(N)=O)cc2)c(C)c1	0%	-16%	-3%	-84*	21%	0%
SMILES	Sm TGR inh	Pf growth 96h	Pf growth 48h	HCMV inh	HCV inh	SARS PLpro yeast
C=CCOC(=O)C1=C(C)NC(SC)=C(C#N)C1c1ccc(OCC)cc1 (configuration not stated)	-12%	12µM*	8.3µM*	2	-8%	4%
C=CCOc1ccc(/C=C2/C(=O)ON=C2C)cc1OC	0%	-19%	-5%[0.00184 µM]	36	9%	-2%
O=C1c2[nH]nc(-c3ccccc3O)c2C(c2cccc(Br)c2)N1Cc1ccncc1 (configuration not stated)	9%	.	.	-82*	.	.
COc1ccccc1NC(=O)c1ccc(NC(=O)COC(=O)CC(NC(=O)c2ccccc2Cl)c2ccccc2)cc1 (configuration not stated)	2%	13%	?	8	?	?
O=c1cc(-c2ccc(O)cc2)oc2ccc3ccccc3c12	1%	-4%	-33%	-86*	13µM*	-8%
Cc1cccc(NC(=O)c2ccc(-c3nc(CSc4ccccc4)c(C)o3)cc2)c1C	?	.	.	-6	.	.
CCC(C)NS(=O)(=O)c1ccc(NC(=O)C2CCN(C(=O)c3ccco3)CC2)cc1 (configuration not stated)	-7%	-1%	-4%	13	?	-3%
CC1=C(C(=O)OCc2ccccc2)C(c2ccc(C(C)(C)C)cc2)NC(=O)N1CCCCCC(=O)O (configuration not stated)	-17%	?	?	-5	-2%[8.37 µM]	-29%
CC(=O)N1CCc2cc(S(=O)(=O)NCC(=O)NCc3ccc(F)cc3)ccc21	-33%	-13%	?	0	4%	-3%
Cc1ccc(NC(=O)CCC(=O)OCC(=O)c2ccc(Oc3ccc([N+](=O)[O-])cc3)cc2)cc1C	-24%	?	-5%	9	2%	3%
CC(=O)c1cc2c(cc1N/C(=N/S(=O)(=O)c1ccc(C)cc1)c1ccc(F)cc1)OCO2	-2%	.	.	-17	.	.
O=C(Nc1ccccc1)Nc1cnccn1	-4%	59%	6%	-8	7%	-1%
CCOC(=O)c1cc(-c2ccc(OC)cc2)n(CCC(=O)Nc2ccc(OC)cc2OC)c1C	-2%	.	.	24	.	.
C[C@@H](NC(=O)c1nc[nH]c1C(=O)NCCCCCNC(=O)OC(C)(C)C)c1ccccc1	.	.	.	1	?	-5%
COc1ccc(CN(C)C[C@H]2OCCCC[C@@H](C)Oc3ccc(NS(C)(=O)=O)cc3C(=O)N([C@H](C)CO)C[C@@H]2C)cc1	.	.	.	-3	.	.
COc1ccc(NC(=O)Cn2cnc3sc(C)c(S(=O)(=O)N4CCOCC4)c3c2=O)c(OC)c1	2%	?	2%	-23	-33%	0%
CCOC(=O)c1nnc2cc(C)nn2c1C	-4%	2%	11%	4	19%	-4%
CCOc1ccc(CCNC(=O)c2nn(C)c3c2CSc2ccccc2-3)cc1	8%	.	.	?	.	.
COc1ccc(C(C)=O)cc1COC(=O)CSC(C)C(=O)Nc1cc(C)on1 (configuration not stated)	?	14%	-3%	-17	4%	-2%
Cn1cc(S(=O)(=O)N2CCCC2)cc1C(=O)NCCc1ccccc1	-18%	2.6µM*	-13%	18	?	0%
O=C1c2ccccc2/C(=C\c2ccc(O[C@@H]3CCCCO3)cc2)N1c1ccccc1	.	.	.	-32	.	.
CCC(=O)c1ccc(OCC(=O)NC2CCN(Cc3ccccc3)CC2)cc1	.	.	.	-105*	?	6%
